According to ChEMBL document CHEMBL1961873, “Compounds: GSK PKIS; Assays: Nanosyn kinase panel” (2012):
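Note: reported figure is the mean percent inhibition of CAMK1D.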

The molecules below were run against Calcium/calmodulin-dependent protein kinase type 1D (Homo sapiens) (UniProt Q8IU85). Conditions: at 1 µM.
Sequence of Calcium/calmodulin-dependent protein kinase type 1D (Homo sapiens) (Q8IU85 whole entry, looked up): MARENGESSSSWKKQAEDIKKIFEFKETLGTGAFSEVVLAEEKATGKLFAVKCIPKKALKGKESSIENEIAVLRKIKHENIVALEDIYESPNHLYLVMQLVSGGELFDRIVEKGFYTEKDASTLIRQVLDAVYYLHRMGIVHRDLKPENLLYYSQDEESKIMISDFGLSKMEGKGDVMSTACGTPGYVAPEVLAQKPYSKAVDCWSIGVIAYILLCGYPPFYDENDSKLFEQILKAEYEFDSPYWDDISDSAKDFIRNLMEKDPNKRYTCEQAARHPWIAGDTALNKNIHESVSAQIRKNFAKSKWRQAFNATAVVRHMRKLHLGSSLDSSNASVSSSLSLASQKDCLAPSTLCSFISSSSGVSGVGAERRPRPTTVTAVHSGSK
Molecule `Nc1nonc1-c1nc2cnccc2n1C1CCCCC1` has an inhibition of 1.22%.
`CCn1c(-c2nonc2N)nc2c(C#CC(C)(C)O)nc(O[C@@H](CN)c3ccccc3)cc21` gave an inhibition of 29.4%.
With `NS(=O)(=O)c1ccc(-c2ccc3c(NC(=O)C4CC4)n[nH]c3c2)cc1` the inhibition was 0.84%.
In the case of `CCn1c(-c2nonc2N)nc2c(C#CC(C)(C)O)ncc(OC[C@@H]3CCCN3)c21`, the inhibition is reported as 0.84%.
Molecule `Cc1cc(-c2ccco2)cc(C)c1/C=C/c1cncc(-c2nn[nH]n2)c1` has an inhibition of -0.49%.
For `CCn1c(-c2nonc2N)nc2c(C#CCN)ncc(OCCCN)c21`, the inhibition was -0.05%.
`Fc1ccc(-c2ncn(C3CCNCC3)c2-c2ccnc(Oc3ccccc3)n2)cc1` was tested, and the inhibition was 0.14%.
In the case of `NC(=O)c1sc(-n2cnc3cc(C(F)(F)F)ccc32)cc1OCc1ccccc1Br`, the inhibition is reported as 1.53%.
For `NS(=O)(=O)c1ccc(N/C=C2\C(=O)Nc3ccc4ncsc4c32)cc1`, the inhibition was 0.92%.
In the case of `COc1cc(C=NNc2ncnc3c2cnn3Cc2ccccc2)ccc1O`, the inhibition is reported as 0.78%.
`CCn1c(-c2nonc2N)nc2c(C#CC(C)(C)O)ncc(OCC3CCNCC3)c21` was tested, and the inhibition was 0.97%.
For `COc1cccc(COc2cc(-n3cnc4ccccc43)sc2C(N)=O)c1`, the inhibition was 0.38%.
`COc1cccc(-n2ncc3c(N/N=C/c4ccncc4)ncnc32)c1` was tested, and the inhibition was 2.43%.
